Source: PubChem BioAssay AID588413 (Sanford-Burnham Center for Chemical Genomics, 2011)
In all, about 340,000 compounds went through this assay and about 2,500 (0.74%) were called active.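 Rule for the calls: active = inhibition above about 55% (limit read from the data); inactive = the rest.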 The entries come from a sample that favours actives as a whole.

Assay: Gli-Sufu pathway antagonists, primary screen, luciferase luminescence, Sufu-KO-LIGHT cells, uHTS (AID 588413);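 note: 0% = DMSO-treated cells and 100% = wells with medium but no cells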
Conditions: Sufu-KO-LIGHT fibroblasts, Gli luciferase reporter luminescence; at 5 µM; hits give high values

SMILES	inhibition
CCc1ccc2nc(N(CCCN(C)C)C(=O)c3ccc4c(c3)OCCO4)sc2c1	11.7% (inactive)
CCCCOc1ccc(NC(=O)CSCC(=O)OCC)cc1	0.02% (inactive)
COc1ccc(C(=O)OCC(=O)NCC2CCCO2)cc1[N+](=O)[O-] (stereo unspecified)	-0.12% (inactive)
NC(=O)C1=C[C@@H](c2ccc3c(c2)OCO3)C[C@@H](OCCCCO)O1	-4.81% (inactive)
Cn1cc(S(=O)(=O)Nc2ccc(Cl)cc2Cl)c(=O)n(C)c1=O	1.79% (inactive)
c1c2c(cc3sc(N4CCCCC4)nc13)OCCO2	66.6% (active)
Oc1c(CN2CCCC2)cc(COCc2ccccc2)c2cccnc12	77.7% (active)
Clc1ccc(C[n+]2cc(-c3ccccc3)n3c2CCC3)cc1	49.7% (inactive)
CCS(=O)(=O)Nc1cc(C(=O)OC)ccc1C(=O)OC	-3.7% (inactive)
CSc1ncccc1C(=O)Nc1nc2ccc(F)cc2s1	56.9% (active)
COc1ccc(C(=O)COC(=O)Cn2cnc3c2c(=O)n(C)c(=O)n3C)c(OC)c1	3.81% (inactive)
CC(C)c1ccc2c(c1)c(SC(C)(C)C)c(CC(C)(C)C(=O)O)n2Cc1ccc(Cl)cc1	-0.1% (inactive)
CC1(C)CC(=O)c2sc(N)nc2C1	4.1% (inactive)
COc1ccc(OC)c(Cc2nnc(CCC(=O)NC3CCCC3)o2)c1	-18.7% (inactive)
O=C(CN1C(=O)c2ccccc2S1(=O)=O)N1CCc2ccccc21	64.8% (active)
Cc1ccc(S(=O)(=O)N(C)C)cc1NC(=O)c1ccc(-n2cncn2)c([N+](=O)[O-])c1	5.99% (inactive)
CN(C(=O)c1cccc([N+](=O)[O-])c1)c1ccccc1C(=O)NCc1ccccc1	0.49% (inactive)
Cn1nccc1C(=O)NC1CCCc2c1cnn2-c1ccccc1F (stereo unspecified)	77.6% (active)
COCCN(C(=O)COC(=O)Cc1cccc(OC)c1)c1c(N)n(Cc2ccccc2)c(=O)[nH]c1=O	-12.3% (inactive)
COc1ccc(CCNC(=O)C(=O)NCC2OCCN2S(=O)(=O)c2cccs2)cc1OC (stereo unspecified)	1.51% (inactive)
Cc1nn(Cc2ccc(F)cc2)c(C)c1NC(=O)c1noc2c1CCc1ccccc1-2	6.19% (inactive)
CCNc1nc(SCCOc2ccccc2)nc(N(C)C)n1	17.6% (inactive)
CCOC(=O)C1CCCN(C(=O)C2CCN(S(=O)(=O)c3ccc(Cl)c(C(F)(F)F)c3)CC2)C1 (stereo unspecified)	3.88% (inactive)

SMILES	inhibition
NC(=O)c1ccc(N2CCCC2)nc1	1.14% (inactive)
Cc1c(NC(=O)CSc2cccc3cccnc23)c(=O)n(-c2ccccc2)n1C	8.55% (inactive)
CN1CCN(NC(=O)Nc2ccc(Br)cc2)CC1	-5.05% (inactive)
CN1C2CCC1CC(NC(=O)c1ccc([N+](=O)[O-])cc1)C2 (stereo unspecified)	-0.59% (inactive)
Fc1ccc2[nH]c3c(N4CCN(Cc5ccc6c(c5)OCO6)CC4)ncnc3c2c1	-4.16% (inactive)
CCN1/C(=C/c2ccc3ccc(C)cc3[n+]2CC)Sc2ccccc21	79.4% (active)
CN(C)c1cc[n+](Cc2ccccc2)cc1	55.3% (active)
Cc1cc(C(=O)NC2CC(C)(C)Cc3c2cnn3-c2ccccc2)n[nH]1 (stereo unspecified)	7.64% (inactive)
COc1cc(C(=O)N2CCN(C3CCC(C)CC3)CC2)cc(OC)c1OC (stereo unspecified)	5.83% (inactive)
COc1ccc(-c2cn3ccc(C)cc3n2)cc1	-72% (inactive)
Cc1nc2nc[nH]n2c(=O)c1C/C=C/c1ccccc1	26.2% (inactive)
c1ccc(C(=NNc2nc3ccccc3s2)c2ccccn2)cc1	82.5% (active)
CCN(CC(=O)Nc1c(F)cccc1F)C(=O)c1ccc(Sc2nncn2C)c([N+](=O)[O-])c1	31.3% (inactive)
COc1cc(-c2nc(S(=O)(=O)c3ccc(Cl)cc3)c(N(C)C)o2)cc(OC)c1OC	7.51% (inactive)
CC[n+]1cc(C)ccc1/C=C/c1ccc(N(C)C)cc1	81.8% (active)
C=CCO/N=C/C1=C(O)C(C(=O)OC)C(C)(C)CC1=O (stereo unspecified)	-5.83% (inactive)
CC1CCc2sc(C(=O)NCC(c3ccco3)N3CCCCC3)cc2C1 (stereo unspecified)	16.2% (inactive)
O=C(CS(=O)(=O)c1cn(Cc2cccc(F)c2)c2ccccc12)N1CCCCC1	9.01% (inactive)
COc1ccc(Br)cc1/C=N/Nc1ccc(Cl)c(C(=O)O)c1	8.66% (inactive)
NC(=O)C1(Nc2ccccc2Cl)CCCC1	4.9% (inactive)
O=C(N/N=C/c1ccccn1)C12CC3CC(CC(C3)C1)C2	-2.98% (inactive)
CCOP1(=O)C=C(C(C)(C)C)OC1c1ccc(F)cc1 (stereo unspecified)	8.49% (inactive)
N=C1C(c2nc3ccccc3s2)=C(O)CN1NC(=O)c1ccc([N+](=O)[O-])cc1	-3.9% (inactive)

SMILES	inhibition
COc1ccccc1NC(=O)CCSc1nnc(-c2ccc(O)cc2)o1	-0.57% (inactive)
Cc1ccsc1C(=O)OCC(=O)Nc1cccc(F)c1	-43.7% (inactive)
CC(C)(C)OC(=O)C[C@H]1C/C=C\C[C@@H](CC(=O)N[C@H](CO)Cc2ccccc2)C(=O)NC[C@@H](c2ccccc2)OC1=O	4.33% (inactive)
Cc1ccc(CN2CCN(c3ncccn3)CC2)c(C)c1	1.86% (inactive)
COCC(=O)Nc1ccc(Br)cc1	-3.01% (inactive)
CN1CCN(c2cc(=O)n(-c3ccc(Cl)cc3)c(=O)[nH]2)CC1	7.35% (inactive)
COC(=O)c1c(C)[nH]c(C(=O)NCCc2ccc(S(N)(=O)=O)cc2)c1C	-12.2% (inactive)
CCc1ccc(C2C(C#N)=C(N)N(N(C)C)C3=C2C(=O)CCC3)s1 (stereo unspecified)	-0.42% (inactive)
COc1ccc(CCNC(=O)CCn2c(=O)c3ccccc3n(CC(=O)NCC3CCCO3)c2=O)cc1OC (stereo unspecified)	2.58% (inactive)
Cc1onc(C(=O)NCc2ccc(F)cc2)c1[N+](=O)[O-]	3.05% (inactive)
CCCCNCCS(=O)(=O)NCc1ccccc1	-0.46% (inactive)
O=c1c2cc([N+](=O)[O-])ccc2nc2n1CCC2	-23.1% (inactive)
COc1ccc(CCNC(=O)C(=O)NCC2CCCN2S(=O)(=O)c2cccs2)cc1OC (stereo unspecified)	6.8% (inactive)
CN1C(=O)CC(c2ccccc2)C1=O (stereo unspecified)	1.09% (inactive)
CSc1ncccc1C(=O)Nc1ccc(C)cn1	-28.8% (inactive)
OC(c1ccc(Cl)cc1)C(CN1CCOCC1)c1ccccc1 (stereo unspecified)	-27.6% (inactive)
Oc1ccc2ccccc2c1N=Nc1nccs1	75.4% (active)
N#Cc1ccc(C(=O)Nc2nc(-c3cccs3)c(C(=O)C(F)(F)F)s2)cc1	62.5% (active)
CCOC(=O)c1cnc(Nc2nc3ccccc3o2)nc1CSC(=S)N1CCCCC1	57.2% (active)
COc1cccc(C(=O)Nc2c3c(nn2-c2cccc(C)c2C)CS(=O)(=O)C3)c1OC	5.94% (inactive)
O=C(NOCc1ccccc1)c1cccc([N+](=O)[O-])c1	-14.1% (inactive)
COc1ccccc1CNC(=O)C1CCN(c2nc3ccccc3o2)CC1	79.4% (active)
C/C(=N\NC(=O)Cc1ccc(Cl)cc1)c1ccccn1	88% (active)

SMILES	inhibition
Fc1ccc(CNc2nc3ccccc3n3nnnc23)cc1	-6.79% (inactive)
CC[C@]12c3[nH]c4ccc(OC)cc4c3CCN1C(=O)C(CC(=O)NCc1ccco1)C[C@@H]2C(=O)N1CCN(C(=O)C2CC2)CC1 (stereo partly specified)	-2.82% (inactive)
CCn1cc(C(=O)NCC2COc3ccccc3O2)c2cc(OC)c(OC)cc2c1=O (stereo unspecified)	10.7% (inactive)
COc1ccc(Cl)cc1S(=O)(=O)N1CCN(CC(=O)C(C)(C)C)CC1	-2.82% (inactive)
CC(C)c1ccc(S(=O)(=O)N2CCN(C(=O)c3ccc(N4CCCC4)c([N+](=O)[O-])c3)CC2)cc1	-1.24% (inactive)
CC1CN(C(=O)c2ccccc2NS(=O)(=O)c2cccc([N+](=O)[O-])c2)CC(C)O1 (stereo unspecified)	-7.72% (inactive)
COc1ccc(C(=O)N2CCCC(C(=O)c3ccccc3OC)C2)cc1OC (stereo unspecified)	-11.7% (inactive)
Cc1ccc(-c2cn3cc(C)ccc3n2)cc1	63.8% (active)
CN1CCN(CCC(=O)N/N=C/C=C2\N(C)c3ccccc3C2(C)C)CC1	29.6% (inactive)
Cc1cc(C)n(-c2c(F)c(F)c(COC(=O)c3ccccc3)c(F)c2F)n1	6.99% (inactive)
O=C1/C(=C\Nc2ccccc2)CCN1c1ncccn1	-39% (inactive)
CCOc1ccccc1NC(=S)C(=C([O-])c1ccc2c(c1)OCCO2)[n+]1ccc(CC)cc1	-43.8% (inactive)
O=C(Cn1cc(C(=O)C2CC2)c2ccccc21)Nc1ccccc1Cl	60.8% (active)
CCc1c(C)nc2cc(C)[nH]n2c1=O	75% (active)
Cc1ccc(S(=O)(=O)NCCC(c2ccccc2)c2ccccc2)cc1C(=O)O	-19.2% (inactive)
N#Cc1cccc(NC(=O)C2CCCN(C(=O)c3ccc(Cl)cc3)C2)c1 (stereo unspecified)	0.96% (inactive)
O=C(CCS(=O)(=O)c1cccc2nonc12)NCCc1ccccc1Cl	4.43% (inactive)
Cc1ccc(C(CC(=O)O)NC(=O)c2ccc(S(=O)(=O)N3CCCC3)cc2)cc1 (stereo unspecified)	-3.63% (inactive)
O=C(O)C(c1cccs1)C1(O)CCCCC1 (stereo unspecified)	6.95% (inactive)
CC1CCN(Cc2nc3c(c(=O)n(C)c(=O)n3C)n2CCc2ccccc2)CC1	0.83% (inactive)
CCCCCCCCCCOC(=O)Cn1c(COc2ccc(C)cc2)[n+](C)c2ccccc21	83.1% (active)
CC(=O)c1ccc(NC(=O)C(C)OC(=O)c2ccc(NS(=O)(=O)c3ccc4[nH]c(=O)[nH]c4c3)cc2)cc1 (stereo unspecified)	7.04% (inactive)
